Test results from PubChem BioAssay (NCI).
This is part of a sample that, as a whole, favours compounds with a hit. Of some 79,000 tested, about 15% had one in any assay. Cut-off read from the data, not from the text of the source: active = growth inhibition above about 70%; inactive = the rest.

Tests used:
[1] = NCI Yeast Anticancer Drug Screen. Data for the rad50 strain (AID 155);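 note: 0% = growth of vehicle-only cultures of the same strain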; conditions: S. cerevisiae rad50 strain growth inhibition; at 50.0 µM; stronger effect = higher value
In short: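 Vehicle-treated cultures provide the reference for the growth inhibition reported for compound-exposed, repair-deficient yeast.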

[2] = NCI Yeast Anticancer Drug Screen. Data for the mec2-1 strain (AID 157); conditions: S. cerevisiae mec2-1 strain, at 50.0 µM, stronger effect = higher value
In short: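 mec2-1 yeast strain, carrying an alteration in DNA damage repair or cell cycle control, was exposed to compounds; growth inhibition was measured relative to vehicle-treated controls.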

[3] = NCI Yeast Anticancer Drug Screen. Data for the sgs1 mgt1 strain (AID 161);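 note: 0% = growth of cultures given vehicle only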; conditions: S. cerevisiae sgs1 mgt1 strain, at 50.0 µM, stronger effect = higher value
In short: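 Compounds are added to genetically altered yeast, and growth is compared with cultures given vehicle alone to give percent inhibition.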

[4] = NCI Yeast Anticancer Drug Screen. Data for the cln2 rad14 strain (AID 165);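 note: 0% = growth equal to vehicle treated cultures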; conditions: S. cerevisiae cln2 rad14 strain, at 50.0 µM, stronger effect = higher value
In short: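 Yeast carrying cln2 and rad14 alterations (cell cycle control and DNA damage repair) were exposed to compounds. Growth inhibition was measured against vehicle-treated controls.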

[5] = NCI Yeast Anticancer Drug Screen. Data for the bub3 strain (AID 167); conditions: S. cerevisiae bub3 mutant strain, at 50.0 µM, stronger effect = higher value
In short: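 Mutant yeast screening strain plus compound; vehicle-treated cultures serve as the 0% inhibition reference.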

[6] = NCI Yeast Anticancer Drug Screen. Data for the mlh1 rad18 strain (AID 175); conditions: S. cerevisiae mlh1 rad18 strain growth inhibition; at 50.0 µM; stronger effect = higher value
In short: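 Growth inhibition of the yeast strain was measured after compound exposure and expressed relative to vehicle-treated controls. The strain carries defined defects in DNA damage repair.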

Measured: growth inhibition

CC(C)c1nc(N)nc(N)n1
inactive: [1] 4.8% | [2] -23.8% | [3] 5.8% | [4] 12.8% | [5] 1% | [6] -16.8%

Cc1nn(C(=O)c2ccc(Cl)cc2)c2c1C(c1ccco1)SC(N)=N2 (stereo unspecified)
inactive: [1] -28.6% | [2] -17.5% | [3] -8.8% | [4] -17.9% | [5] -18.1% | [6] -14.8%

Brc1cccc(-c2nnc(-c3ccc4ccccc4c3)o2)c1
inactive: [1] -5.85% | [2] -29.5% | [3] 6% | [4] 11.4% | [5] -9% | [6] -2.25%

Cc1cccc(C(=O)OCCCl)c1
inactive: [1] 15.6% | [2] -7.5% | [3] 8.3% | [4] -29.1% | [5] 5% | [6] 5.2%

CSc1nc(N)c(NS(=O)(=O)c2ccc([N+](=O)[O-])cc2)c(=O)[nH]1
inactive: [1] 4.35% | [2] -8.05% | [3] 5.65% | [4] -3.95% | [5] 10.1% | [6] 14.1%

C=C(C)CN(CC(=C)C)C(C)=O
inactive: [1] 5.7% | [2] -17.7% | [3] -15.4% | [4] -6.15% | [5] -16.3% | [6] -5.85%

Cc1nnc2n(c1=O)CCCN2C
inactive: [1] -0.35% | [2] 6.2% | [3] 11.6% | [4] -11.8% | [5] 15.8% | [6] 13.4%

C[C@@H]1OC(=O)N2CCCC(=C3SCCCS3)C12 (stereo partly specified)
inactive: [1] 0.6% | [2] -0.05% | [3] -2.6% | [4] -25.1% | [5] 2.7% | [6] -12.2%

CCCCN(CCCC)C(=N)c1cccc(OC)c1
inactive: [1] -7.9% | [2] -13.4% | [3] -7.35% | [4] -15.3% | [5] 2.75% | [6] -17.9%

CCOC(=O)C1(C#N)C(C#N)(C#N)C1(C)CC (stereo unspecified)
inactive: [1] 10.8% | [2] -1.2% | [3] 24.8% | [4] -1.1% | [5] 0.75% | [6] -0.75%

CCc1nn2c(=O)nc(Oc3ccccc3)nc2s1
inactive: [1] -5.55% | [2] 8.85% | [3] 2% | [4] 2.55% | [5] 14.6% | [6] 23.4%

Nc1nc(N)c(CCCCc2ccc([N+](=O)[O-])cc2)c(N)n1
inactive: [1] -1.05% | [2] 21.1% | [3] 24.1% | [4] -9.95% | [5] -1.4% | [6] -21.3%

NC(=O)C1CCCC1
inactive: [1] -3.3% | [2] 2.1% | [3] -5.25% | [4] 14.1% | [5] 23.4% | [6] -5.05%

O=C(CCCl)OC1CCCC1
inactive: [1] 1.5% | [2] -9.8% | [3] -3.6% | [4] -30.4% | [5] -5.65% | [6] 9%

CCOc1ccc(NCC(=O)N2CC(=O)Nc3ccccc32)cc1
inactive: [1] -19.6% | [2] -21.9% | [3] -40.4% | [4] -5.15% | [5] -42.2% | [6] -35.2%

CC(=O)CC(=O)Nc1cccc(C)n1
inactive: [1] -0.4% | [2] -9.95% | [3] -14.3% | [4] 3.8% | [5] 6.25% | [6] 7.25%

Cc1ccc(N=Nc2ccc(C)cc2NC(=O)c2ccc(Cl)cc2Cl)cc1
inactive: [1] 9.2% | [2] -9.7% | [3] 9.1% | [4] 4.55% | [5] -1.55% | [6] 18.2%

CC(=O)N/C(=C\c1ccc(Cc2nc3c([nH]2)C(=O)c2ccccc2C3=O)cc1)c1nc2c([nH]1)C(=O)c1ccccc1C2=O
inactive: [1] -7.5% | [2] 12.4% | [3] 11.1% | [4] 23.7% | [5] 15.2% | [6] 33.1%

Nc1nc(Cl)c(Cl)nc1C(=O)O
inactive: [1] -4.65% | [2] 10.4% | [3] 2.3% | [4] -32.6% | [5] -4.25% | [6] -1.15%

Cc1ccc(S(=O)(=O)/C(C#N)=C/NC(=S)Nc2ccc(S(N)(=O)=O)cc2)cc1
inactive: [1] 12.5% | [2] -21.2% | [3] -4.1% | [4] -6.85% | [5] -10.7% | [6] -10.9%

C/C(C[n+]1ccccc1)=N\N=C(N)N
inactive: [1] -18.8% | [2] -9.05% | [3] -43.8% | [4] -20.5% | [5] -5.35% | [6] -9.2%
